Reference: PMC4336329 (PLoS ONE, 2015)
About 14,000 (4.5%) of roughly 310,000 compounds showed an effect of 50% or more. Effects have a minus sign here. The sample as a whole holds a higher share of strong results than the screen did.

target: human ether-à-go-go-related gene (hERG) potassium channel (human, UniProt Q12809); experiment: primary screen, population patch clamp on CHO cells stably expressing hERG; higher = less effect of the substance
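Note: peak tail current of the secondary pulse compared with the same well before compound.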

Chain of human ether-à-go-go-related gene (hERG) potassium channel (Q12809 whole entry, looked up): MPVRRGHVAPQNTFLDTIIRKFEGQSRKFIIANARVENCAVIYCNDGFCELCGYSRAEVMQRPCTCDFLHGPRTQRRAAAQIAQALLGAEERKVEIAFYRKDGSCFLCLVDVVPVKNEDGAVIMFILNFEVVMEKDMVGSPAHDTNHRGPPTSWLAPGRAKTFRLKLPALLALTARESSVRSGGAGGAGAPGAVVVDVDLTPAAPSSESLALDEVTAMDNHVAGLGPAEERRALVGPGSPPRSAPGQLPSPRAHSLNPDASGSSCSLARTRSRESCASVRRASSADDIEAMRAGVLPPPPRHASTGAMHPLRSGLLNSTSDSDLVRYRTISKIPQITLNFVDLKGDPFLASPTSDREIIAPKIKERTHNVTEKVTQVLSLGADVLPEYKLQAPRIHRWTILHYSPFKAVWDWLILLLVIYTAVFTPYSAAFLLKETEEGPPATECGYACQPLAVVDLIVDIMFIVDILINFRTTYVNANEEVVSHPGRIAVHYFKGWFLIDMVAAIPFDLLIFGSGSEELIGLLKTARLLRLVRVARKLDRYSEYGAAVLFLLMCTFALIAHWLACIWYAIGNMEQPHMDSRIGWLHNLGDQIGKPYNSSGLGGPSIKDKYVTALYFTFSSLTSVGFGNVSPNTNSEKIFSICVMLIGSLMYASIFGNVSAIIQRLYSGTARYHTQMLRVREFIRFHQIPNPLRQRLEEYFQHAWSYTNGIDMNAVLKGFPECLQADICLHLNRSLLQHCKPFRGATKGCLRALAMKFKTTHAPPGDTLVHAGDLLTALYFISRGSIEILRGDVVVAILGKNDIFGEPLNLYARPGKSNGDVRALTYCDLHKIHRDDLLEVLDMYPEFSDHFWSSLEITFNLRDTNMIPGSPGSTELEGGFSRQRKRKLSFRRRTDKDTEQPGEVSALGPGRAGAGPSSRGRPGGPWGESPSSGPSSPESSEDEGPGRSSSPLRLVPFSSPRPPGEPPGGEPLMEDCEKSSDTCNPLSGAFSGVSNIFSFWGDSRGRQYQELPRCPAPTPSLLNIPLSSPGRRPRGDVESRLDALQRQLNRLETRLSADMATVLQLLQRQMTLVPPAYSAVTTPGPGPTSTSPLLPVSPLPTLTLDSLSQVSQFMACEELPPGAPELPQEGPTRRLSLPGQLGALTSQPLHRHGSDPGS

First: COc1ccc(-n2ncc3c2CC(C)(C)CC3NC(=O)c2oc(C)cc2C)cc1 (centres unmarked)
Second: COc1ccc(-n2ncc3c2CC(C)(C)CC3NC(=O)c2ocnc2C)cc1 (centres unmarked)
The “hERG current change (%, negative = inhibition) at 10uM” value of the first is higher: 15.2% for the first, -53.5% for the second.

Going from `Cc1cc(C(=O)NC2CC(C)(C)Cc3c2cnn3-c2ccc(F)cc2)nn1C` (centres unmarked) to `Cn1nccc1C(=O)NC1CC(C)(C)Cc2c1cnn2-c1ccc(F)cc1` (centres unmarked), the “hERG current change (%, negative = inhibition) at 10uM” value falls from -14.8% to -61.4%.

Compared with `C=CCCC(=O)NC1CC(C)(C)Cc2c1cnn2-c1ccc(OC)cc1` (centres unmarked), `COc1ccc(-n2ncc3c2CC(C)(C)CC3NC(=O)CCc2c(C)noc2C)cc1` (centres unmarked) is higher in “hERG current change (%, negative = inhibition) at 10uM” value: -46% for the first, -21.7% for the second.

Going from `COc1ccc(-n2ncc3c2CC(C)(C)CC3NC(=O)c2c(C)cc(=O)oc2C)cc1` (centres unmarked) to `COc1ccc(-n2ncc3c2CC(C)(C)CC3NC(=O)C2=CC(=O)CC(C)(C)O2)cc1` (centres unmarked), the “hERG current change (%, negative = inhibition) at 10uM” value falls from -51.1% to -68.3%.

Going from `COc1ccc(-n2ncc3c2CC(C)(C)CC3NC(=O)c2ccnn2C)cc1` (centres unmarked) to `COc1ccc(-n2ncc3c2CC(C)(C)CC3NC(=O)c2ccc(OC)o2)cc1` (centres unmarked), the “hERG current change (%, negative = inhibition) at 10uM” value rises from -78% to -50.2%.

Going from `CC1(C)Cc2c(cnn2-c2ccc(F)cc2)C(NC(=O)C2=NNC(=O)CC2)C1` (centres unmarked) to `Cc1ncoc1C(=O)NC1CC(C)(C)Cc2c1cnn2-c1ccc(F)cc1` (centres unmarked), the “hERG current change (%, negative = inhibition) at 10uM” value rises from -68.4% to -20.7%.

First: COc1ccc(-n2ncc3c2CC(C)(C)CC3NC(=O)Cc2nonc2C)cc1 (centres unmarked)
Second: Cc1nonc1CC(=O)NC1CC(C)(C)Cc2c1cnn2-c1ccc(F)cc1 (centres unmarked)
The “hERG current change (%, negative = inhibition) at 10uM” value of the first is higher: 3.4% for the first, -15.7% for the second.

First: CCc1nccn1CCC(=O)NC1CC(C)(C)Cc2c1cnn2-c1ccc(OC)cc1 (centres unmarked)
Second: COc1ccc(-n2ncc3c2CC(C)(C)CC3NC(=O)CSc2ccccn2)cc1 (centres unmarked)
The “hERG current change (%, negative = inhibition) at 10uM” value of the first is higher: -16.2% for the first, -68% for the second.

Going from `COc1ccc(-n2ncc3c2CC(C)(C)CC3NC(=O)c2cnc(C)cn2)cc1` (centres unmarked) to `COCc1ccc(C(=O)NC2CC(C)(C)Cc3c2cnn3-c2ccc(OC)cc2)o1` (centres unmarked), the “hERG current change (%, negative = inhibition) at 10uM” value falls from -4.41% to -29.3%.

Compared with `COC(=O)c1ccc(C(=O)NC2CC(C)(C)Cc3c2cnn3-c2ccc(F)cc2)nc1` (centres unmarked), `CCN(CC)CC(=O)NC1CC(C)(C)Cc2c1cnn2-c1ccc(F)cc1` (centres unmarked) is higher in “hERG current change (%, negative = inhibition) at 10uM” value: -23.4% for the first, 7.43% for the second.

First: Cn1cc(S(=O)(=O)NCc2ccco2)c(=O)n(C)c1=O
Second: COc1cccc(NC(=O)c2ccc3c(c2)N(CC(=O)N2CCOCC2)C(=O)C(C)(C)O3)c1
The “hERG current change (%, negative = inhibition) at 10uM” value of the first is higher: 3.03% for the first, -5.35% for the second.

Compared with `Cc1onc(-c2c(F)cccc2Cl)c1C(=O)NCc1cccs1`, `COc1ccc(CCNC(=O)c2c(O)c3ccccc3[nH]c2=O)cc1` is higher in “hERG current change (%, negative = inhibition) at 10uM” value: -21.2% for the first, 15.4% for the second.

First: COc1ccc(S(=O)(=O)N2CCOCC2)cc1N(C)S(=O)(=O)c1ccc(C)cc1
Second: COc1ccc(-n2ncc3c2CC(C)(C)CC3NC(=O)CN2CCOC2=O)cc1 (centres unmarked)
The “hERG current change (%, negative = inhibition) at 10uM” value of the first is higher: 0.666% for the first, -32.9% for the second.

First: C/C(CC(=O)Nc1ccccn1)=N\NC(=O)c1ccccc1O
Second: Cc1ncoc1C(=O)NC1CC(C)(C)Cc2c1cnn2-c1ccccc1 (centres unmarked)
The “hERG current change (%, negative = inhibition) at 10uM” value of the first is higher: 6.73% for the first, -20.5% for the second.

Compared with `CCOCCc1nnc(NC(=O)c2cccc(F)c2)s1`, `COc1ccc(C(=O)NC2CC(C)(C)Cc3c2cnn3-c2ccccc2C)o1` (centres unmarked) is lower in “hERG current change (%, negative = inhibition) at 10uM” value: 0.0842% for the first, -30.5% for the second.

First: COc1cc(NC(=O)C(C)Oc2ccccc2)cc(OC)c1 (centres unmarked)
Second: Cc1ccccc1-n1ncc2c1CC(C)(C)CC2NC(=O)C1=CC(=O)CC(C)(C)O1 (centres unmarked)
The “hERG current change (%, negative = inhibition) at 10uM” value of the first is higher: -2.9% for the first, -4.61% for the second.
